Test results: PubChem BioAssay (NCATS)
Unmarked numbers belong to inactive results. Results filed as inconclusive are left out. Entries that show only a call come without a potency. Active and inactive are the calls of the source. Unless noted, calls come from the whole dose curve; as a rule, active = well fitted curve in the direction sought with a large enough effect; inconclusive = small, poorly fitted or top-dose-only effect, or another doubt; inactive = no such curve, though single readings can be large; an effect the other way counts as inactive or inconclusive.

How the values were obtained:
[1] = qHTS for Inhibitors of Cell Surface uPA Generation: Validation Assay (AID 493164); settings: mouse cells, plasminogen activation; series mostly up to 38.3 µM;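 note: RAW 264.7 macrophage cells exposed to compound for 18 h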
In short: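 RAW 264.7, 4000 cells/well, o/n plating; cpd 7-pt 1:5 dilution 2.45 nM–38.3 uM final; 18 h, 37 C/5% CO2; ATP-Lite, 5 s luminescence exposure.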

[2] = target: Galactokinase (Homo sapiens) (UniProt P51570); test: qHTS Validation Assay for Inhibitors of Human Galactokinase (GALK) (AID 493189); settings: purified human GALK enzyme activity, qHTS 7-point titration; series mostly up to 57.5 µM
Chain of Galactokinase (Homo sapiens) (P51570 whole entry, looked up): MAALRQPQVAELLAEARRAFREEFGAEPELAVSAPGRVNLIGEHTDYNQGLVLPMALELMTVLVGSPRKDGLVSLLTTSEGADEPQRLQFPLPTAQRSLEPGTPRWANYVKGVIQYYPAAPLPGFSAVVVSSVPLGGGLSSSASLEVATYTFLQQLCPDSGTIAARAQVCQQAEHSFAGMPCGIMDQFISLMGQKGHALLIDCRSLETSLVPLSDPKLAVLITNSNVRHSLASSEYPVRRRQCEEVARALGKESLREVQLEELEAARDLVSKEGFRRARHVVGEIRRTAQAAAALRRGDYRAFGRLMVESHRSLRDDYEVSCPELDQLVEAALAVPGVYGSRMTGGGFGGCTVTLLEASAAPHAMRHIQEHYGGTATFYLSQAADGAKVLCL
In short: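 Inhibition was measured as remaining ATP, detected by luciferase luminescence after a 1 h room-temperature reaction. Final conditions: 5 nM GALK, 100 uM galactose, 35 uM ATP, pH 8.0 HEPES buffer.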

[3] = Validation screen for small molecules that induce DNA re-replication in SW480 colon adenocarcinoma cells (AID 504364); settings: DNA re-replication phenotype (high-content imaging); series mostly up to 46.1 µM
In short: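 SW480 cells seeded at 250 per well were exposed to compound or DMSO for 48 hr at 37 C, 5% CO2, then stained with Hoechst for 40 min. DNA content per nucleus was imaged (405 nm ex, 500-530 nm em).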

[4] = target: phosphoglycerate mutase (Leishmania major) (UniProt Q4Q090); test: qHTS Validation Assay to Find Inhibitors of Phosphoglycerate Mutase (AID 504548); settings: biochemical enzyme activity; Potency: inhibition qHTS; series mostly up to 57.5 µM;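 note: end-point luminescence from Kinase-GloPlus after the PGAM reaction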
Chain of phosphoglycerate mutase (Leishmania major) (Q4Q090 1-553): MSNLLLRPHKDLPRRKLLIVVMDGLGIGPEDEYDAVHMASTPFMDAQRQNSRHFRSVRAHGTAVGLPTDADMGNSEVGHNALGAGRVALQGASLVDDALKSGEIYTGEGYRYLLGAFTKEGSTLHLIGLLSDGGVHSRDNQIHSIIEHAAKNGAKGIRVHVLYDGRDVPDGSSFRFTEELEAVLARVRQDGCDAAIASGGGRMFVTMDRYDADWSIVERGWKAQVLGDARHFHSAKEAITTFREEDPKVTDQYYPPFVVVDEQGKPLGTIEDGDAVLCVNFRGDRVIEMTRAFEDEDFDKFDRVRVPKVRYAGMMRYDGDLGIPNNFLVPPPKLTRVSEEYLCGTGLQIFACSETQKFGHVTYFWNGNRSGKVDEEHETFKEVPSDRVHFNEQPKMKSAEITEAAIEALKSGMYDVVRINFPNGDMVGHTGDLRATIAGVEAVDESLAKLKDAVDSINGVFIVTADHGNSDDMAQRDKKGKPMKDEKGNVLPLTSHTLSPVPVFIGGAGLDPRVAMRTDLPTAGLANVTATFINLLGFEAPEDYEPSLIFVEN
In short: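 L. major PGAM (1.25nM final) was added to substrate buffer and pinned compound, incubated 45 minutes at room temperature, then Kinase-GloPlus added; luminescence read after 10 minutes. Buffer: 100 mM TEA pH 7.6, 5 mM MgCl2, 0.01% Tween-20.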

[5] = qHTS for Inhibitors of ATXN expression: Validation of Cytotoxic Assay (AID 588349); settings: cytotoxicity counter-screen for ATXN expression inhibitors, cell viability; series mostly up to 57.1 µM
In short: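 HEK293 cells were dosed with titrated compounds for 72 hr at 37 degrees C. Viability was read by CellTiter Glo luminescence, with intracellular ATP as the marker of cell survival.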

[6] = qHTS for Inhibitors of ATXN expression: Validation (AID 588378); settings: cell-based ATXN2 expression reporter assay, luminescence; series mostly up to 57.1 µM; note: nearly all actives have a fitted effect of over 75% in size
In short: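 Luciferase luminescence (Bright-Glo) from an ATXN2-FFLuc HEK293 line after 24 h compound exposure at 37 °C, preceded by a CellTiter-Fluor fluorescence viability read. Serial dilutions of a reference ATXN2 inhibitor and a luciferase inhibitor served as controls.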

[7] = target: Peptidyl-prolyl cis-trans isomerase NIMA-interacting 1 (Homo sapiens) (UniProt Q13526); test: qHTS Validation Assay to Find Inhibitors of Pin1 (AID 504536; active = well fitted inhibition curve with a large enough effect in the polarisation, with a control signal flat, not every such curve was filed as active; the % refers to the polarisation); settings: Pin1 fluorescence polarization peptide binding assay; series mostly up to 57.5 µM
Chain of Peptidyl-prolyl cis-trans isomerase NIMA-interacting 1 (Homo sapiens) (Q13526 whole entry, looked up): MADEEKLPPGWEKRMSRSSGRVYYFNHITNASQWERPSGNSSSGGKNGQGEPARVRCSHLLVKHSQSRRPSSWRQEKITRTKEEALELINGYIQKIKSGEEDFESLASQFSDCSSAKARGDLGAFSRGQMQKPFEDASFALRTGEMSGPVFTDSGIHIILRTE
In short: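 Fluorescence polarization competition: compounds (titration) displace HiFluor-488-labeled Pin1-1b peptide from Pin1 (0.3 uM final) in pH 7.5 HEPES buffer with DTT, 10 min at room temperature; %Activity normalized to no-enzyme wells, curves fitted.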

[8] = target: Phosphoglycerate kinase, glycosomal (Trypanosoma brucei brucei) (UniProt P07378); test: qHTS Validation Assay to Find Inhibitors of Phosphoglycerate Kinase (AID 504547); settings: enzymatic PGK inhibition, coupled luminescence read-out; series mostly up to 57.5 µM
Chain of Phosphoglycerate kinase, glycosomal (Trypanosoma brucei brucei) (P07378 whole entry, looked up): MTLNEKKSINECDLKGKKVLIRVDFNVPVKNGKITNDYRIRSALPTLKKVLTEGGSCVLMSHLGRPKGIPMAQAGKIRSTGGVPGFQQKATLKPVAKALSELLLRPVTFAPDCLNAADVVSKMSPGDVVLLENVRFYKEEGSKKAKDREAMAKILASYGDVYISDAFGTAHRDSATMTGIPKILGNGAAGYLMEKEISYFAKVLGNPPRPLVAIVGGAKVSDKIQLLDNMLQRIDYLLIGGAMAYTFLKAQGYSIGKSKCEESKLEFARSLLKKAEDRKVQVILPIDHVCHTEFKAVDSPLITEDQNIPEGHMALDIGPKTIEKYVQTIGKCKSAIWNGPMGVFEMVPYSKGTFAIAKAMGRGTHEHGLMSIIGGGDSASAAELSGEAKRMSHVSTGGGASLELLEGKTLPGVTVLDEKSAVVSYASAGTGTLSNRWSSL
In short: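 PGK activity was coupled to GAPDH (100nM final), which generates the unstable substrate 1,3-bisphosphoglycerate in-well. Reactions ran 60 minutes at room temperature in 100mM TEA pH 7.6, 5mM MgCl2, 0.01% Tween-20, then Kinase-Glo Plus luminescence was read.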

[9] = target: Ubiquitin carboxyl-terminal hydrolase 1 (Homo sapiens) (UniProt O94782); test: Inhibitors of USP1/UAF1: Pilot qHTS (AID 504865); settings: purified USP1/UAF1, Ub-rhodamine cleavage fluorescence; series mostly up to 114 µM; note: nearly all actives have a fitted effect of over 35% in size; note: potency is the fitted concentration of half-maximal effect
Chain of Ubiquitin carboxyl-terminal hydrolase 1 (Homo sapiens) (O94782 whole entry, looked up): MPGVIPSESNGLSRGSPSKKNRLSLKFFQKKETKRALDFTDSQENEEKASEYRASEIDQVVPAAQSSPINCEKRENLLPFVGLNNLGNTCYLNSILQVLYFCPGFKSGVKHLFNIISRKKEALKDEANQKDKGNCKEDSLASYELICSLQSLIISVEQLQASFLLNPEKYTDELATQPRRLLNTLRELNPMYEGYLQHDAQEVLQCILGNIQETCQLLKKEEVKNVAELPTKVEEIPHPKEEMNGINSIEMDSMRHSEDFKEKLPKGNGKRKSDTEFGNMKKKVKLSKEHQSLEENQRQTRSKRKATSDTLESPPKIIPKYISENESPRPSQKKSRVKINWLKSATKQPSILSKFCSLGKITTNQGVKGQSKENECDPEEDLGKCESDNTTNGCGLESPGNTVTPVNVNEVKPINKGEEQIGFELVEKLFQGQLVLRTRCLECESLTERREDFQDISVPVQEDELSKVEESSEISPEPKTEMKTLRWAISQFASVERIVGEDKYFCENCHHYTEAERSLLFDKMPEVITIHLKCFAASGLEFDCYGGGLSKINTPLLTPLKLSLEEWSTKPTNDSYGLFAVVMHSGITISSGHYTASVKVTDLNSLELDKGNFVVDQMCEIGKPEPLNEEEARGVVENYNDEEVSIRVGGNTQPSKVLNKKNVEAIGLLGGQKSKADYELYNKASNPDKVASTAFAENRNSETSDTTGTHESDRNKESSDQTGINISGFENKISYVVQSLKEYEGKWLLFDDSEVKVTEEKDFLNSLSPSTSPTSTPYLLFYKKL
In short: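 Deubiquitinase activity followed as kinetic rhodamine fluorescence release from 150 nM Ub-Rho. 1 nM USP1/UAF1 with compound, after 15 min room-temperature preincubation, in HEPES pH 7.8 buffer containing TCEP, EDTA, BSA and Tween-20.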

[10] = target: DNA dC->dU-editing enzyme APOBEC-3G (Homo sapiens) (UniProt Q9HC16); test: qHTS for inhibitors of Vif-A3G interactions: Validation (AID 588379); settings: Vif-A3G protein interaction assay; series mostly up to 46.1 µM
Chain of DNA dC->dU-editing enzyme APOBEC-3G (Homo sapiens) (Q9HC16 whole entry, looked up): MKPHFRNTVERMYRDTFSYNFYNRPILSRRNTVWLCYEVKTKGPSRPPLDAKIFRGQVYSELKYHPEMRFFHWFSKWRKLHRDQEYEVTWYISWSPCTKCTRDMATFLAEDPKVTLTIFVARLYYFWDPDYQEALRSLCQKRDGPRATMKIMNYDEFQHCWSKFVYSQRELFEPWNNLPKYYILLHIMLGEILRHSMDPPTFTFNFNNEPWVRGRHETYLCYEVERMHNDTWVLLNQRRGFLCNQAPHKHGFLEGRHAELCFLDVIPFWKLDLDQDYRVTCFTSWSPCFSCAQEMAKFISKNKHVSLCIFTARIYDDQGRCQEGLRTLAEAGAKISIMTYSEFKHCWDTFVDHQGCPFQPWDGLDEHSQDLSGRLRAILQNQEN
In short: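 HeLa cells stably expressing Vif and A3G-eYFP, 700 cells/well, incubated overnight at 37 deg C, then exposed to compound overnight at 37 deg C. Inhibition of Vif-mediated degradation read as increased yellow fluorescence (Ex 488/Em 500-530) by laser-scanning cytometry.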

[11] = target: Androgen receptor (Homo sapiens) (UniProt P10275); test: qHTS assay for small molecule agonists of androgen receptor signaling (AID 588515; active = well fitted curve in the direction sought with a large enough effect in the signal ratio, with a control signal flat; the % refers to the signal ratio); settings: AR-UAS-bla HEK293, beta-lactamase ratio, agonist 16 h; active compounds read high
Chain of Androgen receptor (Homo sapiens) (P10275 whole entry, looked up): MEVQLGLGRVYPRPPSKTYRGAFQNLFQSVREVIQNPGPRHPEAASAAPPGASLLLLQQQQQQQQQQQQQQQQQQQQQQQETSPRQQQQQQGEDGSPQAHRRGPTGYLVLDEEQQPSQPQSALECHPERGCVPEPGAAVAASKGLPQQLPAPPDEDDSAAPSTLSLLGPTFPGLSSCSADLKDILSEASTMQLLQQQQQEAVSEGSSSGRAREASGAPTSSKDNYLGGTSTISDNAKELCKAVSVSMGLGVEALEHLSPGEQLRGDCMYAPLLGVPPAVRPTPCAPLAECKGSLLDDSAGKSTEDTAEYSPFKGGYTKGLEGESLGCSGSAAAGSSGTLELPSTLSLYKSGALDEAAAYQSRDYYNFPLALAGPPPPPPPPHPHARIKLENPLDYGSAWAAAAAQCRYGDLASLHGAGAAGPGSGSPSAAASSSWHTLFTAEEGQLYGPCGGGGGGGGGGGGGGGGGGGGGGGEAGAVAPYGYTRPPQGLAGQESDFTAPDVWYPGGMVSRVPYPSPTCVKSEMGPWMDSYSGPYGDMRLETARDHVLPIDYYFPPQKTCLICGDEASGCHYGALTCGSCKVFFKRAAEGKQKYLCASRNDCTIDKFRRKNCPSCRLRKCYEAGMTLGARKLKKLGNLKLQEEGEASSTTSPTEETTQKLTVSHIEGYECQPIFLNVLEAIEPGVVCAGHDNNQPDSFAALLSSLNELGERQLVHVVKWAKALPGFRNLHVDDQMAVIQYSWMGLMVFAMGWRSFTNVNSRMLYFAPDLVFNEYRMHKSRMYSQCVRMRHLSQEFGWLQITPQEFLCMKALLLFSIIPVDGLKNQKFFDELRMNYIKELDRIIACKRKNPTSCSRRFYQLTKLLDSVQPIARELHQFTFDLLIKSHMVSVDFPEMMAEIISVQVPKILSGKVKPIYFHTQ
In short: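 EC50 and efficacy came from Hill fits of titrations (up to 92 uM) normalized to 30 nM R1881 as 100% and DMSO as 0%. Compound exposure was 16 h at 37 C on AR-UAS-bla HEK293 cells, with a 405/460/530 nm CCF4 fluorescence read.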

[12] = target: Androgen receptor (Homo sapiens) (UniProt P10275); test: qHTS assay for small molecule antagonists of androgen receptor signaling (AID 588516; active = well fitted curve in the direction sought with a large enough effect in the signal ratio, with a control signal flat, not every such curve was filed as active; the % refers to the signal ratio); settings: AR-UAS-bla HEK293, beta-lactamase ratio, antagonist mode, 16 h; series mostly up to 76.8 µM
In short: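 Antagonist mode: inhibition of R1881-stimulated (10 nM final) bla reporter in GeneBLAzer AR HEK 293 cells, 16 h at 37C, compounds titrated. IC50 and efficacy from Hill-equation fits of 405/460–530 nm FRET ratios.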

[13] = target: Bile acid receptor (Homo sapiens) (UniProt Q96RI1); test: qHTS assay for small molecule antagonists of farnesoid X receptor signaling (AID 588526; calls by dose curve); settings: HEK293T FXR-UAS-bla, beta-lactamase ratio, antagonist mode; series mostly up to 76.7 µM
Chain of Bile acid receptor (Homo sapiens) (Q96RI1 whole entry, looked up): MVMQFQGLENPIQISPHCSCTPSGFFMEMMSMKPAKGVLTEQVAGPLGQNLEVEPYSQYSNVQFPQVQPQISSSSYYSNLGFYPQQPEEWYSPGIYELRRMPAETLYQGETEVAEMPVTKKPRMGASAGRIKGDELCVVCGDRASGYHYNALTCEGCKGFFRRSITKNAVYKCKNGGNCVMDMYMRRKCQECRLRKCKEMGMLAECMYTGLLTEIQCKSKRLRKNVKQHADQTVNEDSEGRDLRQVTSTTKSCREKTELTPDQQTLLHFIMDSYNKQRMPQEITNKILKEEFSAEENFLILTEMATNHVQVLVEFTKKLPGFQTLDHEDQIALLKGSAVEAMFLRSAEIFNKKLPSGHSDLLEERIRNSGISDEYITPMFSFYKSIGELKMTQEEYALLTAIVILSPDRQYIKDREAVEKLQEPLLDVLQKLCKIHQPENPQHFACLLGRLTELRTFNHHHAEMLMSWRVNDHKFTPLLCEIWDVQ
In short: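 Antagonist mode: titrated compounds tested against chenodeoxycholic acid stimulation (normalized to 50 uM CDCA and DMSO) in GeneBLAzer HEK293T cells for 16 h. Beta-lactamase read by CCF4 fluorescence; IC50 from Hill fits.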

[14] = target: Glucocorticoid receptor (Homo sapiens) (UniProt P04150); test: qHTS assay for small molecule agonists of glucocorticoid receptor signaling (AID 588532; active = well fitted curve in the direction sought with a large enough effect in the signal ratio, with a control signal flat; the % refers to the signal ratio); settings: HeLa MMTV-bla, beta-lactamase ratio, agonist, 18 h; active compounds read high; percent of dexamethasone control, DMSO zero
Chain of Glucocorticoid receptor (Homo sapiens) (P04150 whole entry, looked up): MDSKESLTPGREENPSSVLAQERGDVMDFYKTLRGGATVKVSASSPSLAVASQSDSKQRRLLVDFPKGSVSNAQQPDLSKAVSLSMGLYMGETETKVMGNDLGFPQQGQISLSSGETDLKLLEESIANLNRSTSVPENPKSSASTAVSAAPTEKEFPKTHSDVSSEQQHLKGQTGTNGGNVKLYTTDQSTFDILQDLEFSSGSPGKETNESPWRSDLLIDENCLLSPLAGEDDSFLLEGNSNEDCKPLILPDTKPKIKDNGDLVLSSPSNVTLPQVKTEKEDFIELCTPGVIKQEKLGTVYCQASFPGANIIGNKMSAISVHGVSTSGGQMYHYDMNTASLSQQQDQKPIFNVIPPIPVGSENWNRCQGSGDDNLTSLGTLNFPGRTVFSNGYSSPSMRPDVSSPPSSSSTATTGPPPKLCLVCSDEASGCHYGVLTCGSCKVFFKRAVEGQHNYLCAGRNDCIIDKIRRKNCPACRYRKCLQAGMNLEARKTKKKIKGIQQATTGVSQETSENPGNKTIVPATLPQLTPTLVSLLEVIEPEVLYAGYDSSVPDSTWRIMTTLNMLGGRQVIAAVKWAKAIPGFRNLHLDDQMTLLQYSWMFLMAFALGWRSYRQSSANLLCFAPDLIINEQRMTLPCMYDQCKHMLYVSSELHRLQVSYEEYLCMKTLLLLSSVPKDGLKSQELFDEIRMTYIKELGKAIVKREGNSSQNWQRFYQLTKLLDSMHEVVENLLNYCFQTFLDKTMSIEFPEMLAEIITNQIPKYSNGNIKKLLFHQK
In short: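 MMTV-bla HeLa beta-lactamase reporter cells in 1% charcoal/dextran FBS medium, compounds up to 92 uM for 18 h at 37 C, CCF4 readout; normalized to 0.1 uM dexamethasone (100%), EC50 and efficacy from Hill fits.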

[15] = target: Glucocorticoid receptor (Homo sapiens) (UniProt P04150); test: qHTS assay for small molecule antagonists of glucocorticoid receptor signaling (AID 588533; active = well fitted inhibition curve with a large enough effect in the signal ratio, with a control signal flat, not every such curve was filed as active; the % refers to the signal ratio;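 note: cells stimulated with 2 nM dexamethasone as agonist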); settings: HeLa MMTV-bla, GRE beta-lactamase ratio, antagonist mode, 18 h; series mostly up to 76.8 µM
In short: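 Antagonist-mode qHTS: compound titrations added to GRE-bla HeLa cells, then dexamethasone 2 nM final; 18 h, 37 C. CCF4 FRET fluorescence normalized to dexamethasone and DMSO; IC50 from Hill fit.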

## CCCCCCCCCCC/C=C\C(C)(C)/C=C\CCCC(=O)O
[1]
  outcome: inactive
[2]
  Potency: inactive
[3]
  Potency: inactive
[4]
  Potency: inactive
[5]
  Potency: inactive
[6]
  Potency: inactive

## N[C@H](C(=O)O)[C@H]1C[C@@H]1C(=O)O
[2]
  Potency: inactive
[3]
  Potency: inactive
[7]
  Potency: inactive
[8]
  Potency: inactive
[4]
  Potency: inactive
[9]
  Potency: inactive
[5]
  Potency: inactive
[6]
  Potency: inactive

## [N-]=[N+]=Nc1ccc(C(=O)CSC[C@H](NC(=O)CC[C@H](N)C(=O)O)C(=O)NCC(=O)O)cc1
[1]
  outcome: inactive
[2]
  Potency: inactive
[3]
  Potency: inactive
[4]
  Potency: inactive
[9]
  Potency: 35.5 µM (active)
[5]
  Potency: inactive
[6]
  Potency: inactive

## c1ccc2nc(C3=NCCN3)ccc2c1
[2]
  Potency: inactive
[3]
  Potency: inactive
[7]
  Potency: inactive
[8]
  Potency: inactive
[4]
  Potency: inactive
[9]
  Potency: inactive
[5]
  Potency: inactive
[6]
  Potency: inactive
[10]
  Potency: inactive

## Nc1ncnc2c1c(-c1ccc(Oc3ccccc3)cc1)cn2C1CCCC1
[1]
  outcome: inactive
[2]
  Potency: inactive
[7]
  Potency: inactive
[8]
  Potency: inactive
[4]
  Potency: inactive
[9]
  Potency: inactive

## CNCCc1cnc(CCC(c2ccccc2)c2ccccc2)[nH]1
[1]
  outcome: inactive
[7]
  Potency: inactive
[4]
  Potency: inactive
[9]
  Potency: inactive

## C=CC[C@H](N)C(=O)O
[2]
  Potency: inactive
[3]
  Potency: inactive
[7]
  Potency: inactive
[8]
  Potency: inactive
[4]
  Potency: inactive
[5]
  Potency: inactive
[6]
  Potency: inactive

## CCCc1c(OCCCOc2ccc(OCC(=O)O)cc2)ccc(C(C)=O)c1O
[2]
  Potency: inactive
[3]
  Potency: inactive
[7]
  Potency: inactive
[8]
  Potency: inactive
[4]
  Potency: inactive
[9]
  Potency: 79.4 µM (active)
[5]
  Potency: inactive
[6]
  Potency: inactive
[11]
  activation: -2.09%
[12]
  outcome: inactive
[13]
  outcome: inactive
[14]
  activation: -12.7%
[15]
  Potency: inactive

## CC(C)(C)c1ccc(/C=C/C(=O)Nc2ccc3c(c2)OCCO3)cc1
[1]
  outcome: inactive
[7]
  Potency: inactive
[8]
  Potency: inactive
[4]
  Potency: inactive

## CC(C)[C@@H]1CC[C@@H](C)C[C@@H]1P(=O)(c1ccccc1)c1ccccc1
[8]
  Potency: inactive
[4]
  Potency: inactive
[9]
  Potency: inactive
[5]
  Potency: inactive
[6]
  Potency: inactive

## CC[C@H](NC(=O)c1c(C)c(-c2ccccc2)nc2ccccc12)c1ccccc1
[2]
  Potency: inactive
[8]
  Potency: inactive
[4]
  Potency: inactive
[9]
  Potency: inactive
[5]
  Potency: inactive
[10]
  Potency: inactive

## O=c1[nH]c(=S)[nH]c(-c2ccccc2)c1Cc1c(O)ccc2ccccc12
[7]
  Potency: inactive
[8]
  Potency: inactive
[4]
  Potency: inactive
[5]
  Potency: inactive
[6]
  Potency: inactive

## CC(C)C[C@H](NC(=O)C1OC1C(=O)O)C(=O)NCCCCN=C(N)N (stereo partly drawn)
[2]
  Potency: inactive
[3]
  Potency: inactive
[7]
  Potency: inactive
[8]
  Potency: inactive
[4]
  Potency: inactive
[9]
  Potency: inactive

## CCCCCCN(CCCCCC)C(=O)Cc1c(-c2ccc(F)cc2)[nH]c2ccccc12
[1]
  outcome: inactive
[2]
  Potency: inactive
[7]
  Potency: inactive
[4]
  Potency: inactive
[5]
  Potency: inactive
[6]
  Potency: inactive
[10]
  Potency: inactive

## NCC(O)C1CCCCCCC1 (stereo not drawn)
[2]
  Potency: inactive
[3]
  Potency: inactive
[7]
  Potency: inactive
[4]
  Potency: inactive
[9]
  Potency: inactive

## N#C/C(=C\c1ccc(O)c(O)c1)C(=O)NCCCNC(=O)/C(C#N)=C/c1ccc(O)c(O)c1
[1]
  outcome: inactive
[2]
  Potency: inactive
[4]
  Potency: inactive
[6]
  Potency: inactive

## N#CC(=C(\N)Sc1ccccc1N)/C(C#N)=C(/N)Sc1ccccc1N
[1]
  outcome: inactive
[2]
  Potency: inactive
[7]
  Potency: inactive
[8]
  Potency: inactive
[4]
  Potency: inactive
[9]
  Potency: inactive
[5]
  Potency: inactive

## CCn1c(=O)[nH]c2cc(Cl)c(Cl)cc21
[2]
  Potency: inactive
[3]
  Potency: inactive
[7]
  Potency: inactive
[8]
  Potency: inactive
[4]
  Potency: inactive
[9]
  Potency: inactive
[5]
  Potency: inactive
[6]
  Potency: inactive
[10]
  Potency: inactive
